The source made the active and inactive calls. How the source made its calls: active means hit-call score of the fitted dose curve at least 0.9, where 1 is the maximum; inactive means score below 0.9.
read-out: Tumor necrosis factor (Homo sapiens) (UniProt P01375); experiment: BSK_BT_xTNFa: BioMAP Diversity Plus: BT Assay for Tumor necrosis factor alpha (TNF-alpha) Biomarker Activity (AID 2284230); conditions: primary human B cells with PBMC
Procedure: BSK_BT is a cell-based, multiplexed-readout assay that uses B cell and peripheral blood mononuclear cells, a human vascular primary cell co-culture, with measurements taken at 24 hours after chemical dosing in a microplate: 96-well plate.BSK_BT_xTNFa is an assay component of the BSK_BT assay. It measures secreted TNF-alpha related to regulation of gene expression using LumineX xMAP technology.Data from the assay component BSK_BT_xTNFa was analyzed at the endpoint, BSK_BT_xTNFa, in the positive analysis fitting direction relative to DMSO as the negative control and baseline of activity. Using a type of cytokine quantitation reporter, gain or loss-of-signal activity can be used to understand protein changes. To generalize the intended target to other relatable targets, this assay endpoint is annotated to the 'cytokine' intended target family, where the subfamily is 'inflammatory factor'.
The levels of cell surface (or secreted, indicated by the prefix "s") biomarker endpoints were measured by ELISA. Overt cytotoxicity to cells in confluent adherent cultures (all systems other than the BT system) was assessed by measuring total protein levels using sulforhodamine B (SRB) staining in parallel cultures at the time of biomarker measurements, indicated as SRB endpoints. For proliferation assays for adherent cell types, individual cell types are cultured at sub-confluence and relative cell numbers quantified by SRB staining at time points optimized for each system (48 h: 3C and CASM3C systems; 72 h: BT and HDF3CGF systems; 96 h: SAg system). SRB was performed by staining cells with 0.1% SRB after fixation with 10% TCA and reading wells at 560 nm.Viability and proliferation of PBMC (T cells) was quantified by Alamar Blue reduction for the SAg and BT systems. For PBMC viability (referred to as PBMC Cytotoxicity within the assay endpoint names), cells were plated (75,000/well in a 96-well plate) and then chemical samples added for 1 h before addition of activators, SEB and TSST-1 (20 ng/mL final concentration each). Cells were incubated for 90 h. Then, Alamar Blue (20 uL/well) (Invitrogen, Cat DAL1100) was added for 6 h, and the plates were read with a fluorescence microplate reader at 546/580 nm (excitation/emission). For PBMC proliferation, cells were plated and activated as above but incubated for only 16 h prior to addition of Alamar Blue. Plates were read after 6 h.

Sequence of Tumor necrosis factor (Homo sapiens) (P01375 whole entry, looked up): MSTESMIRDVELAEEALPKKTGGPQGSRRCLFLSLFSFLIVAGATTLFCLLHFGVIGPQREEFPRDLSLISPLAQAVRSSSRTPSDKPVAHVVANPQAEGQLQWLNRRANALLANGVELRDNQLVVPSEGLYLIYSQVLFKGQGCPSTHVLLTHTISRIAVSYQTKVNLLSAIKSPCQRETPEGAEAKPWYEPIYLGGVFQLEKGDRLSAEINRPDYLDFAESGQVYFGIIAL

**Q.** Which outcome does the source give for `S=P(N1CC1)(N1CC1)N1CC1` here?
**A.** inactive

**Q.** Which outcome does the source give for `O=S(=O)(O)CCC(F)(F)C(F)(F)C(F)(F)C(F)(F)C(F)(F)C(F)(F)F` here?
**A.** inactive

**Q.** With `FC(F)C(F)(F)COCC1CO1` (stereo not drawn) as the compound, how does the outcome read?
**A.** inactive

**Q.** Which outcome does the source give for `FC(F)(F)C(F)(F)C(F)(F)C(F)(F)C(F)(F)C(F)(F)I` here?
**A.** inactive

**Q.** Which outcome does the source give for `FC(F)=C(F)C(F)(F)C(F)(F)C(F)(F)C(F)(F)C(F)(F)C(F)(F)F` here?
**A.** inactive

**Q.** For `OCCC(F)(F)C(F)(F)C(F)(F)C(F)(F)F`, which outcome is on record?
**A.** inactive

**Q.** `O=C(Cl)C(F)(F)C(F)(F)C(F)(F)C(=O)Cl` was tested. Which outcome did it give?
**A.** inactive

**Q.** Which outcome does the source give for `FC(F)(F)COC(OCC(F)(F)F)OCC(F)(F)F` here?
**A.** inactive

**Q.** For `Cc1cccc(O)c1C`, which outcome is on record?
**A.** inactive

**Q.** How did the outcome turn out when `C[Si](C)(C)C(F)(F)C(F)(F)C(F)(F)F` was run?
**A.** inactive

**Q.** How did the outcome turn out when `NCC(F)(F)C(F)(F)C(F)(F)C(F)(F)F` was run?
**A.** inactive

**Q.** How did the outcome turn out when `OCc1c[nH]c2ccccc12` was run?
**A.** inactive

**Q.** For `OC(O)(C(F)C(O)(O)C(F)(F)F)C(F)(F)F`, which outcome is on record?
**A.** inactive
